From PubChem BioAssay (NCATS)
Inconclusive results are not listed. The source made the active and inactive calls. The call rests on the fitted dose curve; in most records, active means well fitted inhibition curve with a large enough effect; inconclusive means small, poorly fitted or top-dose-only effect; inactive means flat fitted curve, though single readings scatter.

Tests used:
Assay in all cases: qHTS profiling for inhibitors of Plasmodium falciparum proliferation (AID 504749); further: nearly all actives have a fitted effect of over 60% in size
Conditions in all cases: P. falciparum in erythrocytes, SYBR Green DNA, 72 h; series mostly up to 28.7 µM
[1] = test system: CP217
How it was run: (§1)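 Three-day growth assay of blood-stage parasites in erythrocytes (0.3% parasitemia, 2.5% hematocrit) at 37 C, 5% CO2, quantified by SYBR Green DNA staining after overnight detergent lysis.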

[2] = test system: CP237
How it was run: as §1

[3] = test system: CP238
How it was run: as §1

[4] = test system: CP247
How it was run: as §1

[5] = test system: CP250
How it was run: as §1

[6] = test system: CP252
How it was run: as §1

[7] = test system: CP256
How it was run: as §1

[8] = test system: CP260
How it was run: as §1

[9] = test system: CP262
How it was run: as §1

[10] = test system: CP265
How it was run: as §1

[11] = test system: CP266
How it was run: as §1

[12] = test system: CP268
How it was run: as §1

[13] = test system: CP269
How it was run: as §1

[14] = test system: CP286
How it was run: as §1

[15] = test system: CP291
How it was run: as §1

[16] = test system: CP297
How it was run: as §1

[17] = test system: CP305
How it was run: as §1

[18] = test system: CP315
How it was run: as §1

[19] = test system: CP325
How it was run: as §1

[20] = test system: CP329
How it was run: as §1

Measured: Potency

NC(=O)OCC(COC(N)=O)c1ccccc1
inactive: all assays above

COc1cc2c(c(OC)c1OC)-c1ccc(OC)c(=O)cc1[C@@H](NC(C)=O)CC2
inactive: all assays above

Cn1cnc2c1c(=O)[nH]c(=O)n2C
inactive: all assays above

NCCS(=O)(=O)O
not listed: [15] | [18]
inactive: all other assays above

Cc1cn([C@H]2C[C@H](N=[N+]=[N-])[C@@H](CO)O2)c(=O)[nH]c1=O
inactive: all assays above

Cc1ccc(C(=O)Nc2ccc(S(=O)(=O)O)c3cc(S(=O)(=O)O)cc(S(=O)(=O)O)c23)cc1NC(=O)c1cccc(NC(=O)Nc2cccc(C(=O)Nc3cc(C(=O)Nc4ccc(S(=O)(=O)O)c5cc(S(=O)(=O)O)cc(S(=O)(=O)O)c45)ccc3C)c2)c1
inactive: all assays above

CN1CCN2c3ccccc3Cc3ccccc3C2C1 (centres undefined)
inactive: all assays above

COc1ccccc1N1CCN(CC(O)COc2cccc3ccccc23)CC1 (centres undefined)
inactive: all assays above

CS(=O)(=O)CCNCc1ccc(-c2ccc3ncnc(Nc4ccc(OCc5cccc(F)c5)c(Cl)c4)c3c2)o1
not listed: [12] | [16]
inactive: all other assays above

CN1CCC(=C2c3ccccc3C=Cc3ccccc32)CC1
not listed: [12] | [13]
inactive: all other assays above

CC[N+](CC)(CC)CCOc1cccc(OCC[N+](CC)(CC)CC)c1OCC[N+](CC)(CC)CC
inactive: all assays above
